Results: PubChem BioAssay AID1527 (The Scripps Research Institute Molecular Screening Center, 2009)
In all, about 290,000 compounds went through this assay and about 2,600 (0.9%) were called active. This is one part of a sample in which actives are shown more often than they occur. A number with no mark means an inactive call.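 The calls were made as follows: active = inhibition above the mean of all tested compounds plus 3 SD, cutoff set per screening run (cut at about 7.5% in these data); inactive = the rest.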

tested on: VIM-2 metallo-beta-lactamase (Pseudomonas aeruginosa); experiment: inhibition of VIM-2 nitrocefin hydrolysis – biochemical, epi-absorbance readout, Pseudomonas aeruginosa enzyme, primary screen (AID 1527); conditions: purified VIM-2, nitrocefin hydrolysis, epi-absorbance fluorescence; at 5.6 µM; hits give high values;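 also: red hydrolysis product quenches plate fluorescence so inhibitors raise well fluorescence; 0% = enzyme with DMSO and 100% = DMSO without enzyme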

SMILES | inhibition
Cn1c(=O)c(Sc2ccc(Cl)cc2)c(O)c2ccccc21 | -2.02%
Cc1nccc(-c2ccc(-n3c(C)ccc3C)cc2)n1 | -2.42%
COc1ccccc1CNC(=O)C1CCN(C(=O)[C@@H]2Cc3ccccc3CN2)CC1 | -1%
COc1ccc(C(=O)NCCNc2ccc([N+](=O)[O-])cn2)cc1 | 0.89%
Cc1ccccc1OCCOc1ccc([N+](=O)[O-])cc1/C=N/n1cnnc1 | -0.56%
CCOC(=O)N1CCN(C(=O)C2CCN(c3ncnc4c3sc3cccc(F)c34)CC2)CC1 | 17.8% (active)
CC1CC(NC(=O)/C(C#N)=C/c2ccc[nH]2)CC(C)(C)C1 (configuration not stated) | -3.17%
Cc1c(C=O)c2ccccc2n1CCOc1ccccc1 | -0.2%
CN1CCN(Cc2c(O)ccc3c2oc(=O)c2ccccc23)CC1 | 12% (active)
CCc1nc2oc3ccccc3c(=O)c2c(=O)n1Cc1ccc(OC)cc1 | -2.13%
CC1CCCC(C)N1CCCNC(=O)c1cc2c(=O)n(C)c3ccccc3c2n1C (configuration not stated) | 21.7% (active)
Cc1cccc(C)c1NC(=O)CS(=O)CC(=O)N1CCN(c2ccccc2)CC1 (configuration not stated) | -3.23%
CCCc1cc(=O)oc2cc(OCC(=O)Nc3ccc(CN4CCOCC4)cc3)c(Cl)cc12 | 0.28%
CCC1CCCCN1CCCNC(=O)c1cc2c(Cl)nc3ccccc3c2s1 (configuration not stated) | 19.5% (active)
Nc1nnc2c(C(F)(F)F)nc3ccccc3n12 | 14.8% (active)
COc1cc(/C=N/NC(=O)Cc2ccccc2)cc(OC)c1OC | -1.77%
Cc1ccccc1-n1nc(C)c2cc(C(=O)NC3CC3)sc21 | -1.43%
O=C(NCCCN1CCOCC1)c1cc2c(s1)CCC2 | -5.51%
Cc1ccc(-n2c(-c3ccc(Cl)cc3)n[nH]c2=S)cc1 | -3.52%
CN1CCN(c2ccc(NC(=O)c3ccccc3)cc2)CC1 | 5.59%
Cn1c(C(=O)NCCc2ccsc2)cc2c(=O)n(C)c3ccccc3c21 | 4.63%
Cc1cccc(OCC(=O)NCC(=O)N/N=C/c2ccc(N(C)C)cc2)c1 | 0.77%
COc1ccc(-c2nn(C)c(=O)c3ccccc23)cc1CNC(=O)C1CCCCC1 | 8.72% (active)

SMILES | inhibition
C/C(=N\NC(=O)C1(C)CC1(Br)Br)c1ccc(C)cc1C (configuration not stated) | -0.97%
COc1cc(/C=C2\SC(=O)NC2=O)ccc1OCc1ccc(Cl)nc1 | -1.77%
NC(=O)c1cc2ccccc2o/c1=N/NC(=O)c1cccc(F)c1 | -3.88%
Cc1cc(C)cc(N(CC(=O)NC2CCCC2)C(=O)CCC(=O)Nc2cc(C)on2)c1 | -2.81%
O=C(COc1ccc2c3c(c(=O)oc2c1)CCCC3)NCC(O)c1ccccc1 (configuration not stated) | 6.2%
CCn1c(SCC(=O)Nc2ccc3c(c2)OCCO3)nnc1C(C)C | -1.97%
C/C(=N\NS(=O)(=O)c1ccc(Br)cc1)c1cccs1 | -5.12%
Cc1cc(NC(=O)c2ccc(F)cc2)ccc1NC(=O)c1ccco1 | -3.06%
Cc1cccc(CS(=O)(=O)c2ncc(Cl)c(C(=O)Nc3ccc(F)cc3)n2)c1 | -3.25%
O=C(/C=C/c1ccc2c(c1)OCCO2)c1ccc(O)cc1 | 0.15%
CCn1ccnc1CNC(=O)CC1C(=O)NCCN1Cc1ccc(F)cc1Cl (configuration not stated) | -4.36%
CC(=O)Oc1ccc(-c2nc3c(C)cccc3c(=O)o2)cc1 | -0.68%
CCSc1nc2sc3c(c2c(=O)[nH]1)CC(C)(C)OC3 | 0.86%
CCOc1ccc(C)cc1S(=O)(=O)NC1CCCCCC1 | -2.78%
Cc1nn(-c2cc(Cl)ccc2N)c(=O)c2ccccc12 | -2.2%
CN(C(=O)c1cc2c(=O)n3ccccc3nc2s1)C1CCCCC1 | 3.44%
c1ccc(Nc2nc(N3CCOCC3)c3ccccc3n2)cc1 | -0.89%
N#Cc1ccc(/C=C2\CCn3c2nc2cc(C(=O)O)ccc2c3=O)cc1 | 3.37%
COc1ccc(/C=C2\CCCC3C2=NN(C(=O)c2scnc2C)C3c2ccc(OC)cc2)cc1 (configuration not stated) | -4.89%
CC(=O)c1nc2ccccc2n1Cc1ccccc1 | -0.19%
CCCCc1cc(=O)oc2c(C)c(OCC(=O)N3CCC(C(N)=O)CC3)ccc12 | -1.28%
Cc1c2cnn(CC(=O)NCc3ccccn3)c(=O)c2c(C)n1Cc1ccc(Cl)cc1 | -1.23%
COc1ccc(CCn2c(=N)c(C(=O)NCC3CCCO3)cc3c(=O)n4cccc(C)c4nc32)cc1OC (configuration not stated) | 16.1% (active)

SMILES | inhibition
COc1ccc(/C=N/S(=O)(=O)c2ccccc2)cc1OC | 2.08%
Cc1nc2ccccc2c2oc(C(=O)NCCCN3CCC(C)CC3)cc12 | 16.2% (active)
Cc1cc2c(cc1C)N(Cc1ccccc1)C1=NCCCN12 | 8.88% (active)
COc1ccc2c(c1OC)C(=O)N(c1ccc(O)cc1)C2 | -1.4%
COCC(=O)N1CCc2ccc(NC(=O)c3ccccc3Cl)cc2C1 | -2.32%
COc1ccccc1CCNS(=O)(=O)c1cc2c3c(c1)C(C)C(=O)N3CCC2 (configuration not stated) | 1.4%
CCNC(=O)c1c(O)c2cccc3c2n(c1=O)CC3 | 1.77%
COCCNc1ccc(-c2n[nH]c(=O)c3ccccc23)cc1[N+](=O)[O-] | 10.5% (active)
COC(=O)c1c(NC(=O)c2ccc(S(=O)(=O)N3CCOCC3)cc2)sc2c1CCN(C(C)C)C2 | 60.3% (active)
Cn1c(=O)cc(OCCCC(=O)N2CCN(c3ccccn3)CC2)c2ccccc21 | -0.05%
Cc1ccc(N(CC(=O)NCC2CCCO2)C(=O)CNS(=O)(=O)c2ccc(Cl)cc2)cc1 (configuration not stated) | -3.97%
Cc1cc(C)c2c(n1)nn1c(-n3ccnc3)cc(C)nc21 | 5.51%
CC(Nc1nc(N2CCN(CCO)CC2)nc2ccccc12)c1ccccc1 (configuration not stated) | -0.41%
O=C(C1CCN(S(=O)(=O)c2ccc(Br)s2)CC1)N1CCN(c2ccccc2)CC1 | -3.44%
CCCc1ccc(OCCNC(=O)c2ccccc2Br)cc1 | -1.47%
Cc1cccc(NC(=O)C2CCCN(C(=O)NCc3ccccc3)C2)c1C (configuration not stated) | 0.69%
CC1CCCCC1NC(=O)/C(C#N)=C/C=C/c1ccccc1[N+](=O)[O-] (configuration not stated) | -2.25%
CN1CCN(c2cc3c(cc2F)c(=O)c(C(=O)O)cn3CCF)CC1 | -0.28%
N#Cc1ccc(S(=O)(=O)NCC(=O)OCC(=O)NCCc2ccccc2)cc1 | -2%
COc1ccc(-c2nn3c(-c4ccccc4)nnc3s2)cc1OC | 14.4% (active)
COc1ccc(C(=O)/C=C/c2cccnc2)c(OC)c1 | -1.09%
Cc1cccc(N2C(=O)c3cccnc3C2=O)c1 | -0.49%
CCN(CC)c1ccc2cc(C(N)=O)/c(=N\NC(=O)c3ccncc3)oc2c1 | 17.2% (active)

SMILES | inhibition
Cc1cc(OCCCN2CCN(Cc3ccccc3)CC2)ccc1[N+](=O)[O-] | 8.13% (active)
O=C(COc1ccccc1[N+](=O)[O-])NC1CC1 | -2.67%
CCOC(=O)C1(Cc2ccccc2C)CCCN(S(C)(=O)=O)C1 (configuration not stated) | 2.72%
CC(C)(C)NC(=O)CSC(=Nc1ccccc1F)NC#N | -1.17%
Cc1[nH][nH]c(=O)c1N=Nc1ccccc1 | -4.7%
CCOc1cc(/C=C2\SC(N3CCCC(C)C3)=NC2=O)ccc1O (configuration not stated) | 14.7% (active)
O=C(Nc1ccc(N2CCOCC2)c(Cl)c1)c1ccc(S(=O)(=O)N2CCOCC2)cc1 | -1.9%
Nc1cccc2c1C(=O)N(Cc1nnc(-c3ccccc3Br)o1)C2=O | 13.6% (active)
CC(C)n1c(COc2ccccc2)nc2ccccc21 | -2.15%
O=C1C2C3C=CC(C4CC34)C2C(=O)N1/N=C/c1ccc(-c2ccccc2[N+](=O)[O-])o1 (configuration not stated) | -0.54%
COc1ccc(C(CNC(=O)COc2ccccc2OC)N2CCCCC2)cc1 (configuration not stated) | -0.07%
NC(=O)COc1ccc2c3c(c(=O)oc2c1)CCCCC3 | 7.97% (active)
COc1cccc2c(O)cc(=O)n(C)c12 | -2.19%
CC(=O)Nc1ccc(-c2nc3ccccc3o2)cc1 | -1.18%
Cc1ccccc1N1CCN(CCCN2C(=O)C3CCCCN3C2=O)CC1 (configuration not stated) | 0.15%
Nc1cc(N)nc(SCc2cccc(F)c2)n1 | 3.79%
O=S(=O)(Nc1cccc(-n2cnnn2)c1)c1cnc(Cl)c(Cl)c1 | -1.96%
CCc1ccc(N(CC(=O)NCc2cccnc2)S(=O)(=O)c2ccccc2)cc1 | -2.09%
COc1ccc(CNc2ccc3c(c2)CCC3)cc1OC | -1.76%
CCOc1ccccc1NC(=S)N1CCN(c2cccc(C)c2C)CC1 | -0.35%
C=CCNC(=S)NNC(=O)c1cc(Cl)ccc1OC | -5.71%
COCCNC(=O)c1ccccc1NS(=O)(=O)c1ccc(C)c([N+](=O)[O-])c1 | 0.45%
Cc1cc(NC(=O)/C=C/C(=O)N(c2ccccc2C)C(C(=O)NC2CCCC2)c2ccc(F)cc2)no1 (configuration not stated) | 1.56%
